From PubChem BioAssay (Tox21)
Inconclusive results are not listed. Where a call stands in place of a potency, no number is given. Calls of active or inactive are those of the source. The call rests on the fitted dose curve; in most records, active means well fitted cell-killing curve with a large enough effect in the repeat runs (not every such curve was filed as active); inconclusive means weak or mixed curves, or effect the other way; inactive means no such curve, though single readings can be large or run the other way.

Assay: qHTS assay to identify small molecule antagonists of the farnesoid-X-receptor (FXR) signaling pathway - cell viability counter screen (AID 743221); further: nearly all actives have a fitted effect of over 50% in size
Conditions: FXR-bla HEK293T viability, CellTiter-Glo luminescence, 16 h; series mostly up to 62.6 µM
Description: National Center for Advancing Translational Sciences [NCATS]
NIH Chemical Genomics Center [NCGC]
U.S. Environmental Protection Agency [EPA]
National Institutes of Environmental Health Sciences [NIEHS]
National Toxicology Program [NTP]
U.S. Food and Drug Administration [FDA]
The farnesoid-X-receptor (FXR), a nuclear hormone receptor, is highly expressed in liver, intestine, kidney and adrenal cortex. Natural ligands of FXR are the bile acids (Cholic acid, Chenodeoxy cholic acid etc). FXR is an important regulator of diverse metabolic pathways, including the bile acid homeostasis, lipid and glucose metabolisms. FXR regulates the expression of target genes by binding either as a monomer or as a heterodimer with the retinoid X receptor (RXR). Numerous studies have reported that FXR exerts protective function during cholestasis, diabetes, liver regeneration, and cancer. To identify compounds that inhibit FXR signaling, GeneBLAzer FXR-UAS-bla HEK 293T cell line (Invitrogen, Carlsbad, CA) containing a beta-lactamase reporter gene under the control of a UAS response element was used to screen the Tox21 10K compound library. The cytotoxicity of the Tox21 compound library against the FXR-bla cell line was tested in parallel by measuring the cell viability using CellTiter-Glo assay in the same wells.
Tox21 Assay Protocol Summary:
FXR-bla cells were dispensed at 5000 cells/5uL/well in 1536-well black wall/clear bottom plates using a Multidrop Combi (Thermo Fisher Scientific, Waltham, MA) dispenser. After the assay plates were incubated at 37 C and 5% CO2 for 5 h, 23 nL of compounds dissolved in DMSO, positive controls or DMSO only was transferred to the assay plate by a Pintool station (Kalypsys, San Diego, CA), followed by addition of 1 uL Chenodeoxycholic acid (50 uM, final concentration in the wells). The assay plates were incubated at 37C for 16 h. After 1 uL of LiveBLAzerTM B/G FRET substrate was added using a Bioraptr Flying Reagent Dispenser (FRD) workstation (Beckman Coulter, Indianapolis, IN), the plates were incubated at room temperature for 2 h, and fluorescence intensity was measured by an Envision plate reader (PerkinElmer, Shelton, CT). For cell viability readout that measures cytotoxicity, 4uL/well of CellTiter-Glo reagent was added into the assay plates using a Bioraptr FRD. After 30 min incubation at room temperature, the luminescence intensity in the plates was measured using a ViewLux plate reader (PerkinElmer).
Potency means the concentration at half of the fitted maximal effect.

| Structure (SMILES) | Potency |
| --- | --- |
| Cc1cc2c(OCC(CNC(C)(C)C)OC(=O)c3ccccc3)cccc2[nH]1 (stereo not given) | inactive |
| CCOc1ccccc1O[C@H](c1ccccc1)[C@H]1CNCCO1 | inactive |
| CC1(C)[C@@H](OC(=O)CCC(=O)O)CC[C@]2(C)[C@H]3C(=O)C=C4[C@@H]5C[C@@](C)(C(=O)O)CC[C@]5(C)CC[C@@]4(C)[C@]3(C)CC[C@@H]12 | inactive |
| Brc1cc2ccccc2c2ccccc12 | inactive |
| C=C/C(C)=C/C/C=C(\C)CCC=C(C)C | inactive |
| NCCNCCO | inactive |
| C[C@@H]1CC(=O)NN=C1c1ccc(NN=C(C#N)C#N)cc1 | inactive |
| CN(C(=O)CN(CCO)CC(=O)N(C)C(C)(C)Cc1ccccc1)C(C)(C)Cc1ccccc1 | inactive |
| NC1[C@H]2CN(c3nc4c(cc3F)c(=O)c(C(=O)O)cn4-c3ccc(F)cc3F)C[C@@H]12 (stereo not given in full) | inactive |
| CN1C(=O)OC(C)(C)C1=O | inactive |
| O=C(O)CCc1nc(-c2ccccc2)c(-c2ccccc2)o1 | inactive |
| CC1(CN2CCC(n3c(=O)[nH]c4ccccc43)CC2)OCc2ccccc2-n2cccc21 (stereo not given) | inactive |
| Nc1ncnc2c1ncn2[C@H]1CC[C@@H](CO)O1 | inactive |
| CN1CCCN=C1COC(=O)C(O)(c1ccccc1)C1CCCCC1 (stereo not given) | inactive |
| CCOC(=O)c1ccc(C#Cc2ccc3c(c2)C(C)(C)CCS3)nc1 | inactive |
| C=COCC(C)C | inactive |
| C=CC(C)(CCC=C(C)C)OC(=O)CC(C)C (stereo not given) | inactive |
| CC(=O)OCC[N+](C)(C)C | inactive |
| O=c1[nH]c2ccc(Cl)cc2o1 | inactive |
| C=C(C)[C@@H]1CCC2=CCC[C@@H](C)[C@]2(C)C1 | inactive |

| Structure (SMILES) | Potency |
| --- | --- |
| O=C(CCCN1CC=C(n2c(=O)[nH]c3ccccc32)CC1)c1ccc(F)cc1 | inactive |
| Cc1ccc(OC(=O)c2ccccc2O)cc1 | inactive |
| C1C[C@@H]2[C@H]3CC[C@H](C3)[C@@H]2C1 | inactive |
| O=c1c(O)c(-c2ccc(O)cc2)oc2cc(O)cc(O)c12 | inactive |
| C/C=C/C=C/C=O | inactive |
| O=C1NCCN1CCO | inactive |
| Cc1cc(=O)c2c(O)c3c(O)cc(=O)c4c3c3c(cc(O)c1c23)C(C)(C)C=4O | 1.84 µM (active) |
| C[C@@H](O[C@H]1OCCN(Cc2n[nH]c(=O)[nH]2)[C@H]1c1ccc(F)cc1)c1cc(C(F)(F)F)cc(C(F)(F)F)c1 | 29.8 µM (active) |
| CC(=O)Oc1ccc([N+](=O)[O-])cc1CCl | inactive |
| CN1C(C(=O)Nc2ccccn2)=C(O)c2sccc2S1(=O)=O | inactive |
| O=C1CCCCCCCCCCOCCCCO1 | inactive |
| C[C@H]1C[C@H](O)c2ccsc2S1(=O)=O | inactive |
| N#[N+]c1ccc2c(S(=O)(=O)[O-])cccc2c1O | inactive |
| O=C(/C=C/c1ccccc1)OCCc1ccccc1 | inactive |
| CC(C)C=O | inactive |
| CC1(C)S[C@@H]2[C@H](NC(=O)C(c3ccccc3)S(=O)(=O)O)C(=O)N2[C@H]1C(=O)O (stereo not given in full) | inactive |
| CCC(OCCCOC)OC(C)=O (stereo not given) | inactive |
| C=C(C)C(=O)OCCCCCCCCCCCCC | inactive |
| N#CCCN(CCO)CCO | inactive |
| CC[N+](CC)(CCNC(=O)C(=O)NCC[N+](CC)(CC)Cc1ccccc1Cl)Cc1ccccc1Cl | inactive |
